Results: PubChem BioAssay (NCI)
Compounds without any hit were thinned out: in the full panel of roughly 83,000, 20% have a hit.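 Interpretation: 100, growth as untreated; towards 0, rising growth inhibition; 0, no net growth; 0 to -100, cell death. Compounds scoring below 10 were considered active.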 A number with no mark means an inactive call. Active and inactive are the calls of the source.

What follows are compounds tested on MDA-MB-468 breast (assay: NCI-60 one-dose screen, 48 h (100 = growth as untreated, 0 = no growth, -100 = all killed)). Details: 10 µM unless noted.

Which growth does the source give for Fc1ccc(-c2nn(-c3ccccc3)cc2-c2nc3ccccc3o2)cc1 here?
The growth was -21.2% (active).

N#C/C(=C\c1ccc[nH]1)c1cc2ccccc2[nH]1 was tested. Which growth did it give?
The growth was -3.15% (active).

Nc1cccc2cccc([N+](=O)[O-])c12 was tested. Which growth did it give?
Its growth is 109%.

Which growth does the source give for OC(CCN1CCCC1)(c1ccccc1)C1CCCCC1 (centres undefined) here?
The growth was 92%.

Which growth does the source give for O=C(CSc1nc2ccccc2[nH]1)NCc1ccccc1 here?
The growth was 101%.

Which growth does the source give for COc1cc(-c2cnc3nonc3n2)c(OC)c2c1OCO2 here?
Its growth is 83.5%.

Which growth does the source give for ClC1=C(Cl)C(=C2C(Cl)=C(Cl)C(Cl)=C2Cl)C(Cl)=C1Cl here?
The growth was 114%.

With Cc1cc(-c2ccc(N=Nc3c(S(=O)(=O)O)cc4cc(S(=O)(=O)O)cc(N)c4c3O)c(C)c2)ccc1N=Nc1cc(S(=O)(=O)O)c2ccccc2c1O as the compound, how does the growth read?
The growth was 105%.

With CC(C)[C@H]1CCC2=C3CC[C@]45OC(=O)[C@@]6(CCC(C)(C)C[C@H]64)CC[C@@]5(C)[C@]3(C)CC[C@@]21C as the compound, how does the growth read?
Its growth is 76.4% [100 µM].

Which growth does the source give for CN1C2CCC1/C(=C\c1ccc(Cl)cc1)C1=C2[C@@H](c2ccc(Cl)cc2)C(C#N)=C(N)O1 (some centres undefined) here?
Its growth is 77.9%.

For CS(=O)(=O)Nc1cccc(-c2ccc3ncnc(Nc4ccc(F)c(Cl)c4)c3c2)c1, which growth is on record?
Its growth is -26% (active).

Which growth does the source give for Nn1c(=O)c(=O)[nH]c2c(cnn2-c2ccccc2)c1=O here?
Its growth is 105%.

With COCC(N)=O as the compound, how does the growth read?
The growth was 101%.

With C=CCCCCOc1cccc(/C=C2\N=C3SCCCN3C2=O)c1 as the compound, how does the growth read?
Its growth is 89%.

CN(c1ccc(F)cc1)S(=O)(=O)c1ccc(-c2cnc(C3CC3)o2)cc1 was tested. Which growth did it give?
The growth was -8.39% (active).

Which growth does the source give for CCc1ccc(SC2c3ccc(N(CC)CC)cc3Oc3nc(N)c(C#N)c(N)c32)cc1 (centres undefined) here?
The growth was -41% (active).

How did the growth turn out when CC(C)[O-].CC(C)[O-].CN(CCN(C)Cc1cc(F)cc(F)c1[O-])Cc1cc(F)cc(F)c1[O-].[Ti+4] was run?
Its growth is -36.8% (active).

How did the growth turn out when C=C(C)[C@@H]1CC[C@]2(/C=N/Nc3ccncc3)CC[C@]3(C)[C@H](CC[C@@H]4[C@@]5(C)CCCNC(C)(C)[C@@H]5CC[C@]43C)[C@@H]12 was run?
The growth was 83.7%.

For CS(=O)(=O)c1ccc(-c2nc3cc(Cl)ccc3n2CC(=O)NO)cc1, which growth is on record?
The growth was 96%.

How did the growth turn out when CC(C)OC(=O)N1CCOCC1 was run?
Its growth is 97.2%.

For NCCNC(=O)c1cccc(COc2ccccc2NC(=O)c2cc(Cl)c(Cl)[nH]2)c1, which growth is on record?
The growth was 96%.

How did the growth turn out when CN1CCN(Cc2ccc(NC(=O)c3cccc(C#Cc4c(N)ncc5ccc(F)cc45)c3)cc2C(F)(F)F)CC1 was run?
Its growth is -61.7% (active).

Which growth does the source give for CS(=O)(=O)c1ccc(C(=O)N/N=C/c2cccc3ccccc23)cc1 here?
Its growth is 74.2%.

ClCCOCCOc1ccc(C2CCCCC2)cc1 was tested. Which growth did it give?
The growth was 91.2%.

With O=Nc1ccc(O)c2ccccc12 as the compound, how does the growth read?
The growth was 11.7%.

For O=C(O)COc1ccc([N+](=O)[O-])cc1Cl, which growth is on record?
Its growth is 104%.

How did the growth turn out when Nc1ccc(S(=O)(=O)Nc2ncccn2)cc1 was run?
Its growth is 109%.

O=[N+]([O-])c1cccc([I+]c2ccccc2)c1 was tested. Which growth did it give?
Its growth is 20.2%.

For O=C(Cn1c2ccccc2c2ccncc21)N/N=C\c1ccc2ccccc2c1, which growth is on record?
The growth was 19.7%.

For O=[N+]([O-])c1ccc(S(=O)(=O)N2CCN(c3ccnc4cc(Cl)ccc34)CC2)c([N+](=O)[O-])c1, which growth is on record?
Its growth is 82.7%.

O=C(/C(=C(\C(=O)c1ccccc1)c1ccccc1)c1ccccc1)c1ccccc1 was tested. Which growth did it give?
The growth was 47.9%.

For O=C1CCC(N2C(=O)c3cccc(NCCCCCCOc4ccc(Nc5nccc(Nc6ccccc6)n5)cc4)c3C2=O)C(=O)N1 (centres undefined), which growth is on record?
Its growth is 49.3%.

For Cn1ccnc1C(=O)/C=C/c1ccc(CC(=O)Nc2ccccc2)cc1, which growth is on record?
Its growth is -12.9% (active).

O=c1c2cc(F)ccc2sc2c(N3CCCCC3)nc3ccccc3c12 was tested. Which growth did it give?
The growth was 95.6%.

How did the growth turn out when N#Cc1ccc(-c2ccc(COc3ccc(CC4SC(=O)NC4=O)cc3)cc2)cc1 (centres undefined) was run?
Its growth is 5.4% (active).

Cn1ccnc1C(=O)/C=C/c1ccc(CC(=O)Nc2ccc(F)cc2)cc1 was tested. Which growth did it give?
Its growth is -4.62% (active).

For N[C@@H](CC/[N+]([O-])=N/O)C(=O)O, which growth is on record?
The growth was 97.4%.

Which growth does the source give for O=c1ccccc(-c2ccc(-c3ccco3)cc2)c1O here?
The growth was 12.1%.

N#CC(C#N)C(C#N)C#N was tested. Which growth did it give?
Its growth is 99.7%.
